High-throughput results: PubChem BioAssay, National Center for Advancing Translational Sciences (NCATS)
HPGD block – inhibitors of human 15-hydroxyprostaglandin dehydrogenase (HPGD); purified HPGD, NADH fluorescence kinetic, PGE2 substrate; Potency, µM, inactives show top-dose activity change, negative = inhibition, actives largely listed as inhibitors; 150,000 compounds, 4.3% hits; AID 894; note: potency is the fitted concentration of half-maximal effect
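NADH formation kinetics: reaction with 30 uM PGE2 and 1 mM NAD+ (final), 20 nM enzyme, Tris-HCl pH 8 with Tween 20, after 15 min compound preincubation at room temperature. Fluorescence change, last versus first of five reads.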
Lamin A splicing – LMNA splicing modulation | 200,000 compounds, 0.01% hits | Potency, µM (doses to about 46.1 µM), inactives show at the highest dose ratio change, negative = inhibition, actives largely listed as inhibitors | HeLa LMNA splicing GFP/RFP minigene ratio, 48 h; active = well fitted inhibition curve with a large enough effect in the signal ratio, with a control signal flat, not every such curve was filed as active; inconclusive = small, poorly fitted or top-dose-only effect, or effect the other way, or a change in a side signal; the % refers to the signal ratio; note: potency is the fitted concentration of half-maximal effect
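S3 HeLa stable clones carrying a lamin A-EGFP splicing minigene plus DsRed2 were seeded at 600 cells/well in Opti-MEM with 2% FBS, pin-dosed and incubated 48 h at 37°C. Acumen cytometry (488 nm) gave the GFP/RFP total-intensity ratio.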
PNC assembly inh – inhibitors of perinucleolar compartment assembly; 140,000 compounds, 3.1% hits; PC3M PTB-GFP, PNC prevalence imaging, 16 h; active compounds read low; AID 2417; activity change (PNC), negative = inhibition, % at 10 µM;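 active = readout at or below -70, meaning at least 70% loss of cells showing the perinucleolar compartment, a nuclear body marking cancer cells; inconclusive = readout between -30 and a set limit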;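 note: plate controls were DMSO wells for no effect and camptothecin positive control wells for full effect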
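PC3M cells stably expressing PTB-GFP, 750–1000 cells/well, treated 16 h at 37 °C with compound (23 nl of library stock), in duplicate. After paraformaldehyde fixation and Hoechst stain, imaged at 20x; PNC prevalence scored by image analysis.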
KinaseGlo FLuc – counter-screen: inhibitors of Kinase-Glo firefly luciferase. Q27757. Kinase-Glo luciferase, ATP luminescence, 8 min. Potency, µM (top dose mostly 38.3 µM), for inactives: at the highest dose activity change, negative = inhibition, usual class: inhibitors. 200,000 compounds, 0.28% hits. AID 1379; active = well fitted inhibition curve with a large enough effect; inconclusive = small, poorly fitted or top-dose-only effect; note: potency is the fitted concentration of half-maximal effect; nearly all actives have a fitted effect of over 60% in size
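Substrate mix (final 50 mM imidazole pH 7.2, 50 mM KCl, 7 mM MgCl2, 10 uM ATP, 0.01% Tween 20, 0.05% BSA) plus pin-tool compound, then Kinase-Glo detection mix; 8 min ambient, luminescence read.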
ALDH1A1 block – blocks purified human ALDH1A1 activity. P00352. Purified ALDH1A1, NADH fluorescence, propionaldehyde substrate. Potency, µM (titrated, usually from 75.3 µM), without a hit: at the highest dose activity, negative = inhibition, hits mostly inhibitors. 220,000 compounds, 7.3% hits;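 note: potency is the fitted concentration of half-maximal effect; plate controls were no enzyme wells and a reference inhibitor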
Target sequence (P00352 whole entry, looked up): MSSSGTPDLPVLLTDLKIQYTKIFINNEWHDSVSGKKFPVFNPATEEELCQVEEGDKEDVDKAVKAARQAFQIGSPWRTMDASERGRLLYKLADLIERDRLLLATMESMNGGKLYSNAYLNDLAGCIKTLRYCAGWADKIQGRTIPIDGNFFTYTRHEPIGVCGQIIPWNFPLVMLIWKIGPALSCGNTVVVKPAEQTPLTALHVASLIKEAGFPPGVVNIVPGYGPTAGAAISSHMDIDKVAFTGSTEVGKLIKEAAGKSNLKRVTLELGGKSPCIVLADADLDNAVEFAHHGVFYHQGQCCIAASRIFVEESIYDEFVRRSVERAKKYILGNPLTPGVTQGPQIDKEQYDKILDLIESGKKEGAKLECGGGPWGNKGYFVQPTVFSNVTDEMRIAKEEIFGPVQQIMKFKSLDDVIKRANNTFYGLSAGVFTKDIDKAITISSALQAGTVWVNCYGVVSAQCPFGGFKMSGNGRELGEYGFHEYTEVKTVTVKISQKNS
The depositor's hits bear a star; ? = inconclusive; . = no result given; [ ] = remark or other dose. Compounds with a hit are over-represented: about 10% of the library has one in this group of screens. Unless noted, calls come from the whole dose curve; as a rule, active = well fitted inhibition curve with a large enough effect (not every such curve was filed as active); inconclusive = small, poorly fitted or top-dose-only effect, or another doubt; inactive = no such curve, though single readings can be large or run the other way. Unless noted, % is set by controls: 0 for no effect and ±100 for the full control effect.

SMILES	HPGD block	Lamin A splicing	PNC assembly inh	KinaseGlo FLuc	ALDH1A1 block
CC(CCC(=O)O)(c1cc(Br)c(O)c(Br)c1)c1cc(Br)c(O)c(Br)c1	-10.9%	.	.	-2.3%[7.66 µM]	7.6%[13.5 µM]
CC(C)N=C1NN=C(c2ccc(F)cc2)CS1	.	.	.	10µM*	?
COc1ccccc1CN1CCCC2(CCNCC2)C1	-10.3%	.	.	-7.2%	9.3%
O=C1Nc2ccccc2C1=Nc1cccc2ncccc12	-8.3%	.	.	1.7%[7.66 µM]	4.3%[13.5 µM]
O=C(CSc1nc2c([nH]c3ccccc32)c(=O)n1-c1ccccc1)NCc1ccc(F)cc1	.	6.1%[46 µM]	.	.	.
Cc1ccc(C(=O)N/C(=C\c2ccco2)C(=O)NCCc2c[nH]c3ccccc23)cc1	-0.1%	-1.5%	?	-1.0%	-10.4%
CN(Cc1cccnc1)C(=O)CC1C(=O)NCCN1Cc1ccc(-c2ccccc2)cc1 (stereo not given)	.	.	.	-9.4%	15.8µM*
COc1ccc(CCNC(=O)c2cnc3sc(N4CCCC4)nn3c2=O)cc1OC	.	9.8%[46 µM]	.	.	.
COc1cccc(-n2nnc3c(=O)n(CC(=O)Nc4ccc(C)cc4)cnc32)c1	.	.	.	2.0%	4.9%
CNc1ccc(Br)cc(C(=O)/C=C/c2cc(OC)ccc2OC)c1=O	?	6.9%	17.8	-1.7%	?
CCOc1cc(C)c(C(C)C)cc1S(=O)(=O)N1CCOCC1	-9.0%	-10.2%	7.9	0.6%	3.55µM*
CC(=O)Nc1cccc(-c2csc(NCc3ccco3)n2)c1	-23.9%	-3.8%	40.7	-4.2%	12.6µM*
CCOc1cc(C(=O)NC(C)C2CCCO2)cc(OCC)c1OCC (stereo not given)	.	.	.	-0.6%	?
CCCCN1C(=O)C(NC(C)=O)c2ccccc21 (stereo not given)	2.6%	-5.0%	12.4	0.8%	0.112µM*
COC(=O)[C@@]1(Cc2ccc(OC)cc2)[C@@H]2[C@@H](CC(=O)[C@H]2CC(=O)C(=O)N2CCCC2)CN1C(=O)c1ccccc1	-7.5%	.	.	-2.5%	-8.6%
O=S(=O)(NC(=S)NC1CCCCC1)c1ccccc1	.	.	.	1.2%	22.4µM*
C=CCN=c1scc(C)n1/N=C/c1ccc(O)c(O)c1	.	-8.8%[46 µM]	.	-1.0%	22.4µM*
c1nc(N2CCOCC2)c2c3c(sc2n1)CCCC3	-6.7%	5.9%	-12.1	3.5%	5.5%
O=C(CNc1ccccc1)N/N=C/c1c[nH]c2ccccc12	0.126µM*	-13.5%	-119.3*	2.9%	-2.9%
Cc1ccc2nc(-c3ccccn3)oc2c1	?	5.9%	56.6	12.6µM*	?
COc1ccc(CC2(CO)CCN(S(=O)(=O)c3sccc3C)CC2)cc1	.	.	.	-1.0%	8.91µM*
O=C1COC(c2ccccc2O)=NN1CCCN1CCCC1	-9.1%	.	.	-0.4%[7.66 µM]	4.6%[13.5 µM]
CCCCOc1ccc(C(=O)N2CCC(C)CC2)cc1	1µM*	6.0%	17.4	2.4%	-10.2%
CC1(C)CC(c2nc(-c3ccc([N+](=O)[O-])cc3)cs2)CCO1 (stereo not given)	.	-5.2%[46 µM]	.	2.1%	15.8µM*
CC(/C=N/NC(=O)CSc1n[nH]c(=O)[nH]c1=O)=C\c1ccccc1	.	.	.	.	4.3%
CC(C)(C)C(=O)NC(NC(=O)C(C)(C)C)c1ccc([N+](=O)[O-])cc1	-7.7%	10.3%	2.2	1.1%	5.9%
COCCCNC(=O)CN(c1cc(Cl)cc(Cl)c1)S(C)(=O)=O	-9.7%	-4.3%	-100.0*	1.6%	3.4%
CC(=O)Nc1ccc(NC(=O)c2ccc(-n3c(C)ccc3C)cc2)cc1	25.1µM*	14.9%	?	5.5%	22.4µM*
